Test results: article PMC7862700, “An all-to-all approach to the identification of sequence-specific readers for epigenetic DNA modifications on cytosine”

What was measured:
Assay in all cases: DAPPL (digital affinity profiling via proximity ligation, sequencing); 10 mM Tris-HCl pH 7.5, 50 mM NaCl, 1 mM DTT, 4% glycerol, room temperature, 30 min; GST-TFs on glutathione beads, 16-mer random dsDNA library, 0.1% formaldehyde crosslink after washing; high values mean tight binding
Conditions in all cases: protein: recombinant; tags: N-terminal GST; dsDNA, one strand shown
ELK1 = target: T1, ELK1 (Homo sapiens, UniProt P19419 1-428)
T1 sequence: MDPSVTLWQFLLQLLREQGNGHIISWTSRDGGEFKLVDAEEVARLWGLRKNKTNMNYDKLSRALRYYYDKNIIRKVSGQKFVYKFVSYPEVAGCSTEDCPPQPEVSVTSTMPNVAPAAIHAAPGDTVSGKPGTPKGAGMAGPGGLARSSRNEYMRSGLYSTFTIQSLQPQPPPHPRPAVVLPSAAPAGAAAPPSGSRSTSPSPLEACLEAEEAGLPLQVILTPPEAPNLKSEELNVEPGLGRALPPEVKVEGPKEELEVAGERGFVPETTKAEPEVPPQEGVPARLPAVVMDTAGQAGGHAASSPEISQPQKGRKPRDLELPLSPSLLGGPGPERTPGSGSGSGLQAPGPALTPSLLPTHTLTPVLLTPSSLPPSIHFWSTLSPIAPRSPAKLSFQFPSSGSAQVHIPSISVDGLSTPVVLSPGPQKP
How it was run: (§1)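 Beads coated with glutathione captured GST-fused human transcription factors that had been expressed in yeast, and the factors were then given DNA barcodes and pooled with a tag-only sample. The pools were incubated with 200 nmole of a random double-stranded 16-mer DNA library in Tris/NaCl/DTT/glycerol buffer for 30 min at room temperature, washed, crosslinked with 0.1% formaldehyde and proximity-ligated with BsaI/T4 ligase at 37 °C for 1 h. PCR amplification and Illumina NextSeq500 sequencing came last. Binding signal is each hexamer's read frequency for a factor divided by its frequency for the tag-only sample.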

ELF1 = ELF1 (Homo sapiens, UniProt P32519 1-619)
How it was run: as §1

ETV5 = ETV5 (Homo sapiens, UniProt P41161 1-510)
How it was run: as §1

ELK4 = target: T2, ELK4 (Homo sapiens, UniProt P28324-2 1-405)
T2 sequence: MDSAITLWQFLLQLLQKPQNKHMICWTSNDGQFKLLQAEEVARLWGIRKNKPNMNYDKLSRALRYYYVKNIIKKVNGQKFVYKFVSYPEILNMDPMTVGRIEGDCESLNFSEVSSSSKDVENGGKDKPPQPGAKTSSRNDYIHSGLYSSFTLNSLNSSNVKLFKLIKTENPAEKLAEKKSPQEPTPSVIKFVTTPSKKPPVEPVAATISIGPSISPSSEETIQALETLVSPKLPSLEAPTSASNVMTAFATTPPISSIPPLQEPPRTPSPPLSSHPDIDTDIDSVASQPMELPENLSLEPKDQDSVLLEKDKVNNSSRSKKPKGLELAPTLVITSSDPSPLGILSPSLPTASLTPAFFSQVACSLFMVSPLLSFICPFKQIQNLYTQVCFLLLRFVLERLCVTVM
How it was run: as §1

ELF3 = target: T3, ELF3 (Homo sapiens, UniProt P78545 1-371)
T3 sequence: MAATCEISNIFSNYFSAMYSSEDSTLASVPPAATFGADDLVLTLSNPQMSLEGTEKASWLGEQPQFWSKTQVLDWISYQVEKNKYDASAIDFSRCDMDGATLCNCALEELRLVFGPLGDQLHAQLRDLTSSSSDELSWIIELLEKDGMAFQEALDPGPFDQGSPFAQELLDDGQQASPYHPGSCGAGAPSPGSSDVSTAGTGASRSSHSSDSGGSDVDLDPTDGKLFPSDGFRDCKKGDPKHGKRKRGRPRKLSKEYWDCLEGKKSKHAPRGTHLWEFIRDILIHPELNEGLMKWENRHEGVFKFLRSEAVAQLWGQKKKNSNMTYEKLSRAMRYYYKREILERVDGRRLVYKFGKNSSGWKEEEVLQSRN
How it was run: as §1

ERF = target: T4, ERF (Homo sapiens, UniProt P50548 1-548)
T4 sequence: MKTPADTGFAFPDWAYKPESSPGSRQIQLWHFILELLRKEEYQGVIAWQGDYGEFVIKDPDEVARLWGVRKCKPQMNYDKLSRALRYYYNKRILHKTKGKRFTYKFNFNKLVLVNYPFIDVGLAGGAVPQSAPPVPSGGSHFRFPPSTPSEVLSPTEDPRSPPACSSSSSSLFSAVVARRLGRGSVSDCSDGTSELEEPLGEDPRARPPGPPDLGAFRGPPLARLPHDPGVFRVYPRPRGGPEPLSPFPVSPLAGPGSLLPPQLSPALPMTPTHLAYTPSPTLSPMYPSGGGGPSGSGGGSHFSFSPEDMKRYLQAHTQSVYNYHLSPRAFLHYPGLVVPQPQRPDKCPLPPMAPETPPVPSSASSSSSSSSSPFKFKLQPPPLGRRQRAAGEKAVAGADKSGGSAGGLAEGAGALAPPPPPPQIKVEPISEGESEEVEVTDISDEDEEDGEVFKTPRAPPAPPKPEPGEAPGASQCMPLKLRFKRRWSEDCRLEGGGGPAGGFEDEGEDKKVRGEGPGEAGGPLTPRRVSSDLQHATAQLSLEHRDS
How it was run: as §1

ETS2 = target: T5, ETS2 (Homo sapiens, UniProt P15036 1-469)
T5 sequence: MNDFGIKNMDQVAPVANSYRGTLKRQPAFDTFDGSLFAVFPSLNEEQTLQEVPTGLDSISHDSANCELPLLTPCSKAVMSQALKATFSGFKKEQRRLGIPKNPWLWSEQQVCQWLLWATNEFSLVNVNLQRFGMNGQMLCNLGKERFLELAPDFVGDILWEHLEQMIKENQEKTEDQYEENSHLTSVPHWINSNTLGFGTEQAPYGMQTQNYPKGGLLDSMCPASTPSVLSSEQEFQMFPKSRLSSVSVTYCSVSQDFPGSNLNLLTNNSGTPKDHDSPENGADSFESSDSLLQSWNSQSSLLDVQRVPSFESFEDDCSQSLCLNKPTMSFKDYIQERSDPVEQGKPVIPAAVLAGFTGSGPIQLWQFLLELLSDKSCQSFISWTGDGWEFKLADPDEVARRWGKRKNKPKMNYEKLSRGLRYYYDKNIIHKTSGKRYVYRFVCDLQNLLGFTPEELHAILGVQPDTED
How it was run: as §1

ETV7 = target: T6, ETV7 (Homo sapiens, UniProt Q9Y603 1-341)
T6 sequence: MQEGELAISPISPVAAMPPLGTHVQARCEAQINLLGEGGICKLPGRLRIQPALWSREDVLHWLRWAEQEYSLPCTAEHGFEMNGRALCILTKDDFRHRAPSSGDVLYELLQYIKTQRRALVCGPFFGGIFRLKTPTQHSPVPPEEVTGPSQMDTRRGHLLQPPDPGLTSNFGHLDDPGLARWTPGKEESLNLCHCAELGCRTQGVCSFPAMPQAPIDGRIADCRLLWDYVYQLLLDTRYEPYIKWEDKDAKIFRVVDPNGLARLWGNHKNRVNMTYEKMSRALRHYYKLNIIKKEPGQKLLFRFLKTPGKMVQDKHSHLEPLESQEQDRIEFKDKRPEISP
How it was run: as §1

Chain of ETV5 (P41161 whole entry): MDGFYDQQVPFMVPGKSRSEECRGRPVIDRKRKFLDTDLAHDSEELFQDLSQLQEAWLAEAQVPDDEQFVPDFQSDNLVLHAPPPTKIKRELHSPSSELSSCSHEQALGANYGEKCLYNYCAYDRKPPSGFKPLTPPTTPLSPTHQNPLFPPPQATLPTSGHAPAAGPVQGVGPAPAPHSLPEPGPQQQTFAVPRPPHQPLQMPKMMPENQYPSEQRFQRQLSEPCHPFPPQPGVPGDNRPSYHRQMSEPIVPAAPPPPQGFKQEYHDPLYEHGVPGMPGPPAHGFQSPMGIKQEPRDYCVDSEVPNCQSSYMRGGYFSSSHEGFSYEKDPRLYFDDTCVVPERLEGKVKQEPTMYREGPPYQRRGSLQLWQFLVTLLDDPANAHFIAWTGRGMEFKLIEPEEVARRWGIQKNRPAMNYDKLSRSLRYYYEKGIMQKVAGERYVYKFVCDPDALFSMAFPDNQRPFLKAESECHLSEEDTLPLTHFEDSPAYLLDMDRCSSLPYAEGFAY
Chain of ELF1 (P32519 whole entry): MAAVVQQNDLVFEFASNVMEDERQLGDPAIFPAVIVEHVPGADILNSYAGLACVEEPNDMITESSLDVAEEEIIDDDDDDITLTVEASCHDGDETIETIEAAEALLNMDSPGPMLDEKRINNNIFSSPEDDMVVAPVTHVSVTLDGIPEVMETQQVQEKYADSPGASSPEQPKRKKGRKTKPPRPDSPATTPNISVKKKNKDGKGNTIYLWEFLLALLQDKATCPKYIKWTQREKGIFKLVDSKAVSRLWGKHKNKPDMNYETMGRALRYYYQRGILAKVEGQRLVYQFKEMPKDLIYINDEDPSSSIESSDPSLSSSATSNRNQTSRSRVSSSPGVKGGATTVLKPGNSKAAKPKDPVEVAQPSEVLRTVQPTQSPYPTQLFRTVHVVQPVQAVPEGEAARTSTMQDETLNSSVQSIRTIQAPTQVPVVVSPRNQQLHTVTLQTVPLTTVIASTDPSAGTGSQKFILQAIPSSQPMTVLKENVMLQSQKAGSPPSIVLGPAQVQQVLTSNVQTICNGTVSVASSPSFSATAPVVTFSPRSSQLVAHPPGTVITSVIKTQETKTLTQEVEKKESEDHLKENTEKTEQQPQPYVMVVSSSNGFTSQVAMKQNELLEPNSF

Sequence | binding signal (ELK1) | binding signal (ELF1) | binding signal (ETV5) | binding signal (ELK4) | binding signal (ELF3) | binding signal (ERF) | binding signal (ETS2) | binding signal (ETV7)
CATAGT | 1.03 fold enrichment (6-mer frequency, TF over GST control) | 1.01 fold enrichment (6-mer frequency, TF over GST control) | 1.01 fold enrichment (6-mer frequency, TF over GST control) | 1.14 fold enrichment (6-mer frequency, TF over GST control) | 1.07 fold enrichment (6-mer frequency, TF over GST control) | 1.13 fold enrichment (6-mer frequency, TF over GST control) | 1.03 fold enrichment (6-mer frequency, TF over GST control) | 1.11 fold enrichment (6-mer frequency, TF over GST control)
CGAGGT |  |  | 1.01 fold enrichment (6-mer frequency, TF over GST control) | 1.06 fold enrichment (6-mer frequency, TF over GST control) |  |  |  | 1.02 fold enrichment (6-mer frequency, TF over GST control)
